Results filed as inconclusive are left out. The source made the active and inactive calls. The calls were made as follows: active = hit-call score of the fitted dose curve at least 0.9, where 1 is the maximum; inconclusive = response in the unintended direction; inactive = score below 0.9.

These results are taken from PubChem BioAssay (EPA / NIEHS).

Nuclear receptor subfamily 4 group A member 2 (Homo sapiens), sequence (P43354 whole entry, looked up): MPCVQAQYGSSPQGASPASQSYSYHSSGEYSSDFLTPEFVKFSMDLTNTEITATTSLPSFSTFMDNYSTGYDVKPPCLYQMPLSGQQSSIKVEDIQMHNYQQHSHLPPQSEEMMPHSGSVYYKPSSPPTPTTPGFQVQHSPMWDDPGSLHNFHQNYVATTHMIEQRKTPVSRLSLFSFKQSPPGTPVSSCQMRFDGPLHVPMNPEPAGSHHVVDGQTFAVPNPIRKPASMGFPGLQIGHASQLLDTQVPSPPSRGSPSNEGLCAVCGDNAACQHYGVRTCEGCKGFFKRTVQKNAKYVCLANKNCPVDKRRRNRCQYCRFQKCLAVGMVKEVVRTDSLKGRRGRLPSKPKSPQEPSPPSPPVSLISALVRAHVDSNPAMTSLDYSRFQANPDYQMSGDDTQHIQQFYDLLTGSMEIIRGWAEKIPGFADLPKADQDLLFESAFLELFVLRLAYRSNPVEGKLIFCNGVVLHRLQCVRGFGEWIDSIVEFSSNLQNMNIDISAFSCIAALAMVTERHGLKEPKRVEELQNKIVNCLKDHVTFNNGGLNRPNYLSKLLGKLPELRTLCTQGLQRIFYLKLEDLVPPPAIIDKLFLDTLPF

The target in this test is Nuclear receptor subfamily 4 group A member 2 (Homo sapiens) (UniProt P43354). Briefly: ATG_NURR1_TRANS: Attagene TRANS-FACTORIAL HepG2 Assay for human Nuclear Receptor Related Protein 1 (NURR1) (AID 2282985). The settings on record: HepG2 Attagene TRANS reporter, mRNA readout. On the procedure:
ATG_TRANS is a cell-based, multiplexed-readout assay that uses HepG2, a human liver cell line, with measurements taken at 24 hours after chemical dosing in a 24-well plate.ATG_NURR1_TRANS is one of 30 assay component(s) measured or calculated from the ATG_TRANS assay. It is designed to make measurements of mRNA induction, a form of inducible reporter, as detected with fluorescence intensity signals by Reverse transcription polymerase chain reaction (RT-PCR) and Capillary electrophoresis technology.Data from the assay component ATG_NURR1_TRANS was analyzed into 1 assay endpoint. This assay endpoint, ATG_NURR1_TRANS, was analyzed in the positive analysis fitting direction relative to DMSO as the negative control and baseline of activity. Using a type of inducible reporter, measures of mRNA for gain-of-signal activity can be used to understand the reporter gene at the transcription factor-level as they relate to the gene NR4A2. Furthermore, this assay endpoint can be referred to as a primary readout, because this assay has produced multiple assay endpoints where this one serves a reporter gene function. To generalize the intended target to other relatable targets, this assay endpoint is annotated to the nuclear receptor intended target family, where the subfamily is orphan.
Human liver HepG2 cells are transiently transfected with multiple reporter transcription units (MRTUs) in 6-well plates using FuGene 6 reagent (Roche; 3 ml FuGene/1 mg DNA). The MRTU constructs are regulated by a cis-regulating element (promoter). […] A major difference between the CIS and TRANS system is that in CIS activities of endogenous TFs are measured, whereas the TRANS assay evaluates changes in activities of exogenous, chimeric NR-Gal4 proteins. […] At the end of 24 hour incubation, total RNA was isolated using TriZol reagent (Invitrogen). The isolated RNA is then reverse-transcribed using oligo(dT) primer and Mo-MLV reverse transcriptase (Invitrogen) with DNAse I (Ambion) treatment for 30 min. The one-tenth of the produced cDNA was amplified by PCR using Taq DNA polymerase (Invitrogen) and two reporter sequence-specific primers. The PCR products were fluorescently labeled by primer extension with 6-arboxyfluorescein (6-FAM) 5'-labeled reporter sequence-specific primer (2 min at 95 C, 20 s at 68 C and 10 min at 72 C) and these products were digested with 5U of HpaI (New England Biolabs) for 2h at 37 C. The fragments were purified using Qiaquick PCR columns (Qiagen), analyzed on an ABI 3130xL genetic analyzer (Applied Biosystems) with peak positions identified by using a set of X-rhodamine (ROX)-labeled MapMarker1000 molecular weight standards (BioVentures). The raw capillary electrophoresis data was processed using Attagraph software (Attagene).
For the molecule `COc1cc(OC)c2ccc(=O)oc2c1`, the result was inactive.
On to `CCOCC(C)O` (stereo not given), for which the molecule was called inactive.
Still for that read-out and setting: to `O=C(c1ccc(OCCN2CCCCC2)cc1)c1c(-c2ccc(O)cc2)sc2cc(O)ccc12` belongs “inactive”.
Take `CC(=O)CCC=C(C)CCC=C(C)C`: the molecule was called inactive.
On the same count and under the same terms, to `CC=CC(=O)C1=C(C)C=CCC1(C)C` belongs “inactive”; to `CCO[Si](CC)(OCC)OCC`, “inactive”; to `C=C(C)C(=O)OCCN(C)C`, “inactive”.
The same measure, in the same setting: to `COc1ccc(N)c(C)c1` belongs “inactive”; to `CC1=CCC(C(C)C)=CC1`, “inactive”; to `COc1ccc2[nH]cc(CCNC(C)=O)c2c1`, “inactive”.
For `S=c1[nH][nH]c(=S)s1`, the molecule was classed as inactive.
Same read-out and setting: to `CC(C)=CC(=O)O` belongs “inactive”.
On the same count and under the same terms, to `CC(=O)OC/C=C(C)/C=C/C=C(C)/C=C/C1=C(C)CCCC1(C)C` belongs “inactive”; to `O=Cc1ccccc1O`, “inactive”.
Turning to `CCCO`, the molecule was classed as inactive.
Regarding `CCC(C)(C)C1CCC(OC)CC1` (stereo not given), the molecule was classed as inactive.
With `CCO[Si](CCC#N)(OCC)OCC`, the molecule was called inactive.
Take `CCCCCC1CCC(=O)O1` (stereo not given): the call was inactive.
As to `CC(=O)C1C(=O)C=C(C)OC1=O` (stereo not given), the call was inactive.
A word on the AC50: it is the midpoint of the concentration-response curve, whichever way the signal moves. Take `CCCCOCCOC(=O)c1ccccc1C(=O)OCCOCCCC`: the AC50 was 45.3 µM (active).
Take `CCCCCCCCSCc1cc(C)c(O)c(CSCCCCCCCC)c1`: the result was inactive.
As for `Nc1cc([N+](=O)[O-])ccc1C(=O)O`, the molecule was called inactive.
Same read-out and setting: to `CCC=C(C)C=O` belongs “inactive”.
In the case of `C=CC(=O)OCCCCCC`, the result was inactive.
As to `CC(=O)OCC=C(C)CCC=C(C)CCC=C(C)C`, the molecule was classed as inactive.
On the same count and under the same terms, to `CCCOC(=O)CC` belongs “inactive”.
Regarding `C=CC(=O)OCC(CO)(COC(=O)C=C)COC(=O)C=C`, the call was inactive.
Same read-out and setting: to `CCCCCCOC(C)=O` belongs “inactive”; to `C#C[C@]1(O)CC[C@H]2[C@@H]3CCc4cc(O)ccc4[C@H]3CC[C@@]21C`, “inactive”; to `CC(C)Cc1ccc(C(C)C(=O)O)cc1` (stereo not given), “inactive”.
Same read-out and setting: to `NCCN1CCNCC1` belongs “inactive”; to `CCCCCCCCCCCCOC(C)=O`, “inactive”.
On to `CCCCCCCCCC(=O)OCC`, for which the call was inactive.
Consider `c1ccc(Sc2ccccc2)cc1`, for which the molecule was called inactive.
Still for that read-out and setting: to `c1ccc2c(c1)-c1ccc3ccc4cccc5cc-2c1c3c45` belongs “inactive”.
As to `CCCCCCCCOC(=O)c1ccc(O)cc1`, the result was inactive.
On the same count and under the same terms, to `CC(=O)OC(C)(C)C1CC=C(C)CC1` (stereo not given) belongs “inactive”; to `O=C1CCC(=O)N1`, “inactive”.
On the same count and under the same terms, to `NC(=O)c1cccnc1` belongs “inactive”.
With `OCCCO`, the molecule was classed as inactive.
